Assay results as given in PubChem BioAssay (NCI).
Compounds without any hit were thinned out: in the full panel of roughly 83,000, 20% have a hit.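 Values shown are percent growth following 48 h exposure of cells in 96-well plates to a single concentration of compound; below 10 was considered active.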 A number with no mark means an inactive call. Calls of active or inactive are those of the source.

How the values were obtained:
Test in all cases: NCI-60 one-dose screen, 48 h (100 = growth as untreated, 0 = no growth, -100 = all killed)
Settings in all cases: 10 µM unless noted
NCI-H23 lung = test system: NCI-H23 lung
NCI-H226 lung = test system: NCI-H226 lung
NCI-H322M lung = test system: NCI-H322M lung
HOP-62 NSCLC = test system: HOP-62 NSCLC
NCI-H460 lung = test system: NCI-H460 lung
A549/ATCC NSCLC = test system: A549/ATCC NSCLC
786-0 renal = test system: 786-0 renal
COLO 205 colon = test system: COLO 205 colon

SMILES | growth (NCI-H23 lung) | growth (NCI-H226 lung) | growth (NCI-H322M lung) | growth (HOP-62 NSCLC) | growth (NCI-H460 lung) | growth (A549/ATCC NSCLC) | growth (786-0 renal) | growth (COLO 205 colon)
CCCCCCCCCCCCOC(=O)/C=C\C(=O)NC(N)=O | 110% | 96.8% | 111% | 101% | 93.2% | 81.6% | 89.9% | –
COc1cc([C@@H]2c3cc4c(cc3[C@H](O)[C@H]3COC[C@@H]23)OCO4)cc(OC)c1OC | 91.8% | 88.8% | 104% | 65.4% | 94.4% | 98.8% | 78.5% | –
COC(=O)C(Cc1cnc[nH]1)N1CC(=O)N2[C@@H](c3ccccc3)SC[C@H]2C1=O (some centres not stated) | 100% | 143% | 112% | 114% | 109% | 96.4% | 107% | –
CCC(C)[C@H](NC(=O)Nc1cc(C(F)(F)F)cc(C(F)(F)F)c1)C(=O)N[C@@H](Cc1cn(C)cn1)C(=O)OC (some centres not stated) | -83.2% [100 µM] (active) | -50.6% [100 µM] (active) | -96.8% [100 µM] (active) | -99.2% [100 µM] (active) | -64.5% [100 µM] (active) | -76% [100 µM] (active) | -88.4% [100 µM] (active) | -83.9% [100 µM] (active)
COC(=O)c1c[n+]([O-])ccc1OC | 106% | 107% | 97.1% | 97.1% | 107% | 105% | 100% | 109%
COC(=O)C(C(=O)OC)C(Br)C(Br)C(Br)c1ccccc1 (configuration not stated) | 108% | 96.5% | 113% | 144% | 108% | 96% | 96.3% | 71.2%
COC(=O)[C@H](Cc1cn(C)cn1)NC(=O)[C@H](Cc1c[nH]c2ccccc12)NC(=O)Nc1cc(C(F)(F)F)cc(C(F)(F)F)c1 | -72.4% [100 µM] (active) | -47.9% [100 µM] (active) | -41.9% [100 µM] (active) | -92% [100 µM] (active) | -25.8% [100 µM] (active) | -50.8% [100 µM] (active) | -83.8% [100 µM] (active) | -77.1% [100 µM] (active)
O=C(c1ccccc1)c1ccccc1-c1ccccc1 | 46.2% | 71.8% | 65.6% | 32.5% | 15.1% | 38.3% | 37.8% | 22.6%
CC(=O)NCCN | 111% | 97.5% | 108% | 108% | 109% | 96.6% | 98.3% | –
O=C1C(Cl)=C(SC2=NCCN2)C(=O)c2ccccc21 | 2.92% (active) | 91.7% | 99.5% | 98.8% | 70% | 95.2% | 99.2% | 111%
N#Cc1c2ncccc2c2nnc3cc(Cl)c(Cl)cc3n12 | 88.6% | 104% | 100% | 82.7% | 100% | 107% | 108% | 113%
CCn1cnc(C[C@H](NC(=O)[C@@H](NC(=O)Nc2cc(C(F)(F)F)cc(C(F)(F)F)c2)C(C)C)C(=O)OC)c1 | -78.8% [100 µM] (active) | -55.6% [100 µM] (active) | -95.9% [100 µM] (active) | -97.9% [100 µM] (active) | -43.2% [100 µM] (active) | -71.4% [100 µM] (active) | -87.5% [100 µM] (active) | -94.1% [100 µM] (active)
CN1NC(c2ccccc2)NN(C)C1=O | 107% | 102% | 89.8% | 93.6% | 109% | 101% | 102% | 105%
COc1ccc(C(=O)N2N=C(c3ccc(Br)cc3)CC2c2cn(-c3ccccc3)nc2-c2ccccc2)cc1 (configuration not stated) | 42.4% | 88.9% | 78% | 22.6% | 41.8% | 22.8% | 74% | 26.2%
CSCc1ncc(-c2ccc(C(F)(F)F)cc2)c(NC2CCCCCC2)n1 | 65.9% [25 µM] | 87.5% [25 µM] | 97.9% [25 µM] | 98.6% [25 µM] | 49.8% [25 µM] | 68.3% [25 µM] | 66.4% [25 µM] | 95% [25 µM]
CC(=O)N1CCN(CCNC(=O)n2cc(-c3ccncc3)c(-c3ccc(O)c(Cl)c3)n2)CC1 | 109% | 112% | 141% | 106% | 103% | 100% | 113% | –
COc1ccc(C2CC(=O)c3c(O)cc(OC4OC(COC5OC(C)C(O)C(O)C5O)C(O)C(O)C4O)cc3O2)cc1O (configuration not stated) | 105% | 105% | 81.7% | 10.3% | 110% | 98.3% | 100% | 112%
O=C1C(Br)=CC2C1C1C3CCC3C2(Br)C12OCCO2 (configuration not stated) | 65.8% | 59.6% | 54.5% | 47.2% | 22.6% | 33.2% | 42.8% | 38.9%
O=Nc1ccc(O)c2ccccc12 | -9.22% (active) | 101% | 106% | 38.4% | 96.7% | 41.6% | 77.7% | 21.9%
COc1ccc2c(c1)cn1c3ccc(O)cc3[nH]c(=O)c21 | 23.3% | 45.9% | 41.1% | 25.8% | -52.4% (active) | 26.8% | 22.9% | –
O=c1c2c(c3ccccc3n1-c1ccccc1)NC(=S)NC2c1ccccc1 (configuration not stated) | 98.5% | 92.1% | 130% | 90.5% | 104% | 103% | 97.3% | –
COC(=O)[C@H](Cc1cn(C)cn1)NC(=O)[C@@H](NC(=O)Nc1cc(C(F)(F)F)cc(C(F)(F)F)c1)C(C)(C)C | -64.7% [100 µM] (active) | 64.7% [100 µM] | -35.3% [100 µM] (active) | -84.2% [100 µM] (active) | -56.3% [100 µM] (active) | 14.8% [100 µM] | -88.2% [100 µM] (active) | -74.6% [100 µM] (active)
COCn1c(C(=O)OC)cc2oc(/C=C3/SC(=S)N(N)C3=O)cc21 | 103% | 115% | 77.5% | 122% | 105% | 105% | 96.5% | –
O=C(N/N=C/c1coc2ccccc2c1=O)c1cc2oc(-c3ccccc3)cc2[nH]1 | 113% | 114% | 89.4% | 95.9% | 105% | 105% | 106% | –
COc1cc(-c2nn(-c3ccc(NC(=O)c4cc(Cl)cc(Cl)c4)cc3)cc2-c2ccncc2)ccc1Cl | 88% | 107% | 104% | 56.9% | 54.8% | 73% | 16.7% | 101%
COC(=O)c1cc(=O)nc(N/N=C/c2ccccc2O)s1 | 89% | 101% | 67.2% | 90.7% | 94.5% | 94.4% | 95.1% | 93%
CN(C)CCOC(=O)C(C)(C)C | 114% | 98% | 107% | 112% | 103% | 101% | 110% | 116%
CC(C)(C)c1ccc(OCCOC(=O)CBr)cc1 | 98.7% | 102% | 120% | 99.1% | 102% | 105% | 103% | 89.1%
COc1cc(-c2nn(-c3ccc(NC(=O)c4ccc(Cl)c(Cl)c4)cc3)cc2-c2ccncc2)ccc1Cl | 77.8% | 88.3% | 101% | 52.7% | 48.3% | 68.3% | -34.5% (active) | –
